{"source": "PubChem BioAssay AID463173", "about": "(ICCB-Longwood Screening Facility, Harvard Medical School, 2010)", "note": "In all, about 52,000 compounds went through this assay and about 1,700 (3.3%) were called active. Only a selection was taken, and actives are over-represented in it overall. A number with no mark means an inactive call. Cut-off read from the data, not from the text of the source: active = survival mostly below about 52% (no sharp cut-off); inactive = mostly above about 56%.", "data": [{"tested_on": "Wild type", "assay": "S. aureus survival, RN4220 and DeltatarO strains – OD600, teichoic acid synthesis inhibitors, primary screen (AID 463173)", "conditions": "S. aureus RN4220 wild type/DeltatarO growth, OD600, 18 h, stronger effect = lower value, screened at 18.75 µg/mL (by protocol)", "values": [{"smiles": "CCn1c2c(c(=O)n3ncc(C(=O)Nc4ccc(Cl)cc4C)c13)CN(Cc1ccc(OC)cc1)CC2", "survival": "76%"}, {"smiles": "COc1cccc(N2CC(NC(=O)COc3ccc4ccccc4c3)CC2=O)c1", "note": "(stereo not given)", "survival": "94%"}, {"smiles": "COc1ccc(-n2ncc(C(=O)N3CCc4ccccc4C3)c2C2CCN(C(=O)OC(C)(C)C)CC2)cc1", "survival": "63%"}, {"smiles": "COc1cn(CC(=O)Nc2ccc(F)cc2)c(CN2CCCCC2)cc1=O", "survival": "72%"}, {"smiles": "COc1cc(-c2nc(-c3cccc(Cl)c3)c(-c3ccccc3)[nH]2)cc(OC)c1OC", "survival": "143%"}, {"smiles": "COc1ccc(C2C(C(N)=O)=C(C)Nc3nc(CCCO)nn32)c(OC)c1", "note": "(stereo not given)", "survival": "62%"}, {"smiles": "O=C(COc1ccccc1)Nc1c(C(=O)N2CCN(c3ccc(F)cc3)CC2)oc2ccccc12", "survival": "74%"}, {"smiles": "Cc1cccc(-c2noc(CSc3nc(-c4ccc(F)cc4)cc(=O)[nH]3)n2)c1", "survival": "82%"}, {"smiles": "Cc1ccc(-c2nc(CCNC(=O)C(=O)Nc3ccc(C)cc3C)cs2)cc1", "survival": "53%"}, {"smiles": "Cc1ccccc1Cn1c(COc2ccc(Cl)cc2)nc2ccccc21", "survival": "130%"}, {"smiles": "Cc1ccc(CCNC(=O)C2COc3ccccc3C2)cc1", "note": "(stereo not given)", "survival": "88%"}, {"smiles": "Cc1ccccc1Cn1c(CCCNC(=O)C2CCCCC2)nc2ccccc21", "survival": "101%"}, {"smiles": "CC(C)Cn1c(/C=C/c2ccc(F)cc2)nc2ccccc21", "survival": "-12% (active)"}, {"smiles": "CCN(C(=O)c1cc2c(s1)-c1c(C)cccc1OC2)c1cc(C)ccc1C", "survival": "11% (active)"}, {"smiles": "COC(=O)c1ccccc1NC(=O)c1c(C)oc2ncn(C)c(=O)c12", "survival": "95%"}, {"smiles": "CCOC(=O)c1[nH]c2ccccc2c1N=CN(C)C", "survival": "104%"}, {"smiles": "COc1ccc(NC(=O)Cn2c(=O)n(CC3CCCO3)c(=O)c3ccccc32)c(OC)c1", "note": "(stereo not given)", "survival": "86%"}, {"smiles": "Cc1sc2c(c1C)c(=O)n(CCc1ccccc1)c(=O)n2Cc1cccc(F)c1", "survival": "9% (active)"}, {"smiles": "COc1ccccc1C(=O)Nc1c(C(=O)N2CCN(c3ccccc3F)CC2)oc2ccccc12", "survival": "101%"}, {"smiles": "CC(=O)c1ccc(N2CCN(C(=O)CCn3cnc4onc(-c5ccc(F)cc5)c4c3=O)CC2)cc1", "survival": "-6% (active)"}, {"smiles": "Cc1ccc(-c2noc(CNC(=O)c3ccc(C(C)(C)C)cc3)n2)cc1", "survival": "89%"}, {"smiles": "Cc1cccc(C(=O)Nc2ccc(N3CC=C(c4ccccc4C)CC3)c(C(=O)O)c2)c1", "survival": "66%"}, {"smiles": "Cc1ccc(Cn2c(=O)n(Cc3ccccc3Cl)c(=O)c3ccccc32)cc1", "survival": "56%"}, {"smiles": "CSc1cccc(Nc2cc(C(=O)NCCCN(Cc3ccccc3)C(C)C)c3ccccc3n2)c1", "survival": "75%"}, {"smiles": "Cc1ccc(-n2nc(C)c3nc(CCC(=O)Nc4ccc(F)cc4)c(=O)n(C)c32)cc1", "survival": "80%"}, {"smiles": "CCc1cccc(NC(=O)C2CCN(S(=O)(=O)c3cccc(-c4noc(C)n4)c3)CC2)c1", "survival": "80%"}, {"smiles": "O=C(Nc1cccc2cccnc12)c1cccc2ccccc12", "survival": "1% (active)"}, {"smiles": "CCc1nccn1S(=O)(=O)c1cc(Br)ccc1Br", "survival": "69%"}, {"smiles": "CCOc1ccc(S(=O)(=O)c2cc3cccc(OCC)c3oc2=O)cc1", "survival": "81%"}, {"smiles": "COc1ccccc1NC(=O)c1ccc(C)o1", "survival": "104%"}, {"smiles": "CCc1ccccc1Nc1ncnc2c1nc1n2CCCC1", "survival": "71%"}, {"smiles": "COc1ccc(-c2c3c(=O)n(C)c(=O)n(C)c3c3n2-c2ccccc2NC3c2ccc(O)cc2O)cc1", "note": "(stereo not given)", "survival": "-8% (active)"}, {"smiles": "CCC(Sc1nnc(C)n2c1cc1sccc12)C(=O)Nc1ccccc1F", "note": "(stereo not given)", "survival": "79%"}, {"smiles": "CC1CCN(C(=O)CSc2c3c(nc4ccc(Cl)cc24)CCCC3)CC1", "survival": "-1% (active)"}, {"smiles": "Cc1ccc(Cl)cc1NC(=O)C(NS(=O)(=O)c1ccc2c(c1)CCC(=O)N2)c1ccccc1", "note": "(stereo not given)", "survival": "70%"}, {"smiles": "Cc1ccc(-c2cnc(NCc3ccc(C(C)C)cc3)n2C)cc1", "survival": "-13% (active)"}, {"smiles": "Cc1ccccc1NC(=O)c1c(NC(=O)c2ccncc2)sc2c1CCC(C(C)(C)C)C2", "note": "(stereo not given)", "survival": "91%"}, {"smiles": "O=C(CN1CCCN(Cc2ccc(F)cc2)S1(=O)=O)NCc1ccccc1Cl", "survival": "78%"}, {"smiles": "O=C(NCc1cccc(F)c1)c1cccc(NC(=O)c2nsc3ccccc23)c1", "survival": "87%"}, {"smiles": "COc1ccc(N2CCN(C(=O)CCn3nc(C)c(S(=O)(=O)N4CCCC4)c3C)CC2)cc1", "survival": "80%"}, {"smiles": "Brc1ccc2nc(SCCOc3ccccc3)[nH]c2c1", "survival": "0% (active)"}, {"smiles": "Cc1ccc(C)c(NC(=O)NCc2ccc3c(c2)CCN3C(=O)c2ccccc2)c1", "survival": "66%"}, {"smiles": "c1ccc(N2CCN(Cc3nnc(-c4ccc5c(c4)OCO5)o3)CC2)cc1", "survival": "81%"}, {"smiles": "Cc1ccc(CCNC(=O)Cn2nc(-c3ccc(C)cc3)ccc2=O)cc1", "survival": "-3% (active)"}, {"smiles": "CCc1nc2ccccc2n1CCCCOc1cccc(C)c1", "survival": "12% (active)"}, {"smiles": "O=C(CN1CCC(O)(c2ccccc2)CC1)NC1CCCCC1", "survival": "111%"}, {"smiles": "COc1ccc(C(=O)NCC(c2cccs2)S(=O)(=O)c2ccc(C)cc2)cc1", "note": "(stereo not given)", "survival": "143%"}, {"smiles": "Cc1cc(C)c(S(=O)(=O)NCCc2sc3nc(-c4ccc(F)cc4)nn3c2C)c(C)c1", "survival": "63%"}, {"smiles": "COc1ccccc1OCCCn1c(C2CC(=O)N(c3ccc(F)cc3)C2)nc2ccccc21", "note": "(stereo not given)", "survival": "101%"}, {"smiles": "Cc1ccc(C2=NN(CC(=O)NCCC(C)C)C(=O)CC2)cc1", "survival": "10% (active)"}, {"smiles": "Cc1cccc(-n2c(-c3ccco3)nc3c(cnn3-c3ccccc3C)c2=O)c1", "survival": "132%"}, {"smiles": "COc1ccc(C)cc1-n1c(-c2ccc(Cl)cc2)cc2c1CC(C)(C)CC2=O", "survival": "94%"}, {"smiles": "CCCSc1nnc2n(-c3cccc(C)c3)c(=O)c3c4c(sc3n12)CCCC4", "survival": "2% (active)"}, {"smiles": "Cc1cccc(N2CCN(C(=O)C3CCN(c4ncnc5c4nc4n5CCCCC4)CC3)CC2C)c1", "note": "(stereo not given)", "survival": "1% (active)"}, {"smiles": "COc1cc2ncc3c(-c4ccccc4)nn(CC(=O)NC4CCCCC4)c3c2cc1OC", "survival": "79%"}, {"smiles": "Cc1ccc(OCC(=O)Nc2ccccc2C(=O)OCc2cc(=O)n3c(C)csc3n2)cc1", "survival": "72%"}, {"smiles": "CS(=O)(=O)N1CCC(N2CCN(Cc3ccc(F)cc3)C(=O)C2=O)CC1", "survival": "81%"}, {"smiles": "CCOc1ccc(Nc2nc(N)c(C(=O)c3ccccc3Cl)s2)cc1", "survival": "-2% (active)"}, {"smiles": "Cc1ccc(-c2cc(C(=O)Oc3ccccc3)c3cc(C)ccc3n2)cc1", "survival": "65%"}, {"smiles": "COc1ccc2c(Sc3ccccc3)c(C(=O)NCc3cccc(OC)c3OC)[nH]c2c1", "survival": "89%"}, {"smiles": "COc1ccc(OC)c(C(=O)CC2(O)C(=O)N(Cc3ccccc3C)c3ccccc32)c1", "note": "(stereo not given)", "survival": "118%"}, {"smiles": "CCc1ccc(-c2cn3c(n2)SCC3)cc1", "survival": "111%"}, {"smiles": "COc1ccc(N2C(=O)CSC23C(=O)N(Cc2ccc(C)cc2)c2ccccc23)cc1Cl", "note": "(stereo not given)", "survival": "135%"}, {"smiles": "Cc1ccc(CNS(=O)(=O)c2c(C(=O)N3CCC(C)CC3)c(C)n(C)c2C)cc1", "survival": "76%"}, {"smiles": "COc1ccc(S(=O)(=O)NCCc2csc3nc(-c4ccccc4)nn23)cc1OC", "survival": "71%"}, {"smiles": "CCc1ccc(S(=O)(=O)c2nnn3c2nc(N(CC)Cc2ccccc2)c2cc(Cl)ccc23)cc1", "survival": "92%"}, {"smiles": "Cc1ccc(NC(=O)Cn2c(=O)n(-c3ccccc3)c(=O)c3ccc(C(=O)NCc4ccc5c(c4)OCO5)cc32)c(C)c1", "survival": "138%"}, {"smiles": "CCc1c(CN2CCN(c3ccccc3F)CC2)csc1C", "survival": "52%"}, {"smiles": "CCOc1ccc(NC(=O)N2CCC(CN3CCc4ccccc4C3)CC2)cc1", "survival": "-3% (active)"}, {"smiles": "CCOc1ccc(CC(=O)NCCc2csc3nc(-c4ccccc4F)nn23)cc1", "survival": "119%"}, {"smiles": "Cc1ccc2occ(-c3cc(-c4ccc(F)cc4)nc4c3COc3ccc(F)cc3-4)c(=O)c2c1", "survival": "76%"}, {"smiles": "CCC(Oc1ccccc1F)C(=O)Nc1cc(-c2ccccc2)no1", "note": "(stereo not given)", "survival": "66%"}, {"smiles": "CCOc1cc(C(=O)OCc2cc(=O)n3c(C)csc3n2)cc(OCC)c1OCC", "survival": "-3% (active)"}, {"smiles": "Cc1ccccc1-c1noc(CSc2nc(-c3ccc(F)cc3)cc(=O)[nH]2)n1", "survival": "10% (active)"}, {"smiles": "O=C(c1cnc2cc(-c3ccccc3)nn2c1)c1cc([N+](=O)[O-])ccc1O", "survival": "19% (active)"}, {"smiles": "CC(=O)c1cc2c(cc1N/C(=N/S(=O)(=O)c1ccccc1)c1ccc(Cl)cc1)OCO2", "survival": "-2% (active)"}, {"smiles": "Cc1ccc(-n2c(=O)c3cccnc3n2CC(=O)Nc2ccc(C)cc2Cl)cc1", "survival": "113%"}, {"smiles": "Cc1ccc(C2CCN(C(=O)Nc3ccc(Cl)cc3)C2)cc1", "note": "(stereo not given)", "survival": "71%"}, {"smiles": "Cc1ccc(C(=O)N/C(=C/c2ccco2)C(=O)Nc2nccs2)cc1", "survival": "81%"}, {"smiles": "CCOC(=O)c1cc(S(=O)(=O)N2CCN(c3ccccc3OC)CC2)[nH]n1", "survival": "124%"}, {"smiles": "CC(C)OC(=O)CSc1nnc(-c2ccc(O)cc2)n1-c1ccccc1", "survival": "116%"}, {"smiles": "CCN(CC)CCCNC(=O)c1ccc2c(c1)sc1nc(-c3ccc(C)cc3)cn12", "survival": "8% (active)"}, {"smiles": "CCN1CCN(c2csc3ccc(Br)cc3c2=O)CC1", "survival": "83%"}, {"smiles": "O=S1(=O)CCC(c2ccccc2)C1", "note": "(stereo not given)", "survival": "100%"}, {"smiles": "CC(C)c1ccc(NS(=O)(=O)c2ccc3[nH]cc(C(=O)NC4CCCCC4)c(=O)c3c2)cc1", "survival": "13%"}, {"smiles": "CCOc1ccccc1NS(=O)(=O)c1ccc2c(c1)oc(=O)n2C", "survival": "82%"}, {"smiles": "Cc1ccc2scc(N3CCN(c4ccccc4)CC3)c(=O)c2c1", "survival": "74%"}, {"smiles": "O=C(CSc1nc2ccccc2c(=O)n1-c1ccccc1)N1CCOCC1", "survival": "104%"}, {"smiles": "O=C1C2C3C=CC(C3)C2C(=O)N1c1ccc2c(c1)OCO2", "note": "(stereo not given)", "survival": "94%"}, {"smiles": "Cc1ccc(N2CCN(c3nc4ccc(C(=O)c5ccccc5)cc4n4cnnc34)CC2)c(C)c1", "survival": "72%"}, {"smiles": "COc1ccc(NC(=O)c2c(NCc3cccc(OC)c3)sc3c2CCC3)cc1", "survival": "65%"}, {"smiles": "O=C(Nc1ccc(C(=O)N2CCN(c3cccc(Cl)c3)CC2)cc1)c1nsc2ccccc12", "survival": "63%"}, {"smiles": "CCc1ccc(NC(=O)Cn2nnc(C(=O)NCc3ccc(C)cc3)c2N)cc1", "survival": "69%"}, {"smiles": "CCOc1ccc(-c2nnc(Nc3ccc(S(N)(=O)=O)cc3)c3ccccc23)cc1", "survival": "88%"}, {"smiles": "COC(=O)C1=C(C)N(c2ccc(N(C)C)cc2)C(C)=C(C(=O)OC)C1c1ccccc1", "survival": "101%"}, {"smiles": "COc1ccccc1OCc1ccc(C(=O)NCc2ccncc2)o1", "survival": "116%"}, {"smiles": "COc1ccc(Cn2c(CO)cnc2SCc2ccccc2)cc1", "survival": "69%"}, {"smiles": "Cc1ccc(-n2ncc(C(=O)NCc3ccco3)c2C2CCN(C(=O)OC(C)(C)C)CC2)cc1C", "survival": "72%"}, {"smiles": "CC(=O)c1cccc(NC(=O)CSc2nc3ccccc3nc2Cc2ccc(F)cc2)c1", "survival": "73%"}, {"smiles": "O=C1CC(c2nc3ccccc3n2CCCCOc2ccccc2)CN1c1ccccc1Cl", "note": "(stereo not given)", "survival": "61%"}]}]}
